# An excerpt weighted towards active compounds, which were near 5.4% of everything screened.
# beta cell repl: inducers of beta-cell replication in MIN6 cells; MIN6 cells proliferation, ATPlite luminescence, 48 h; cells starved in 0.2% serum; 100% = growth in 10% serum; proliferation, % at 10 µM; actives 0.29% (n = 330,000); AID 2380;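 active means compounds whose signal lies at least 3.5 SD above the mean of all wells on their plate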;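 further: 0% = DMSO-treated cells in low-serum medium and 100% = 10% serum control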
# ALR H2O2 inh: inhibitors of human sulfhydryl oxidase ALR. purified ALR, DTT oxidation, H2O2 HRP-luminol luminescence. inhibition, % (test concentration not listed). actives 3.8% (n = 290,000). P55789;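 active means mean replicate inhibition above about 79%, with every replicate also reaching it, limit read from the data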
# Target sequence (P55789 whole entry, looked up): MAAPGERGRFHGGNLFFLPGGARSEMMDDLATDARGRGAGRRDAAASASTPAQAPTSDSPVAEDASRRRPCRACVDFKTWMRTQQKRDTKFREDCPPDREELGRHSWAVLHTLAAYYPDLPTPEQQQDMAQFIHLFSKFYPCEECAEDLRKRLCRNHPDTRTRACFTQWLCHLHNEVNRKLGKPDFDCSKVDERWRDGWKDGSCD
# Granule exo inh: blocks lytic granule exocytosis | TALL-104 LAMP-1 surface exposure, flow cytometry; cells stimulated with thapsigargin and PMA | inhibition, % at 10 µM | actives 0.66% (n = 360,000) | AID 651702;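 active means inhibition above about 55%, limit read from the data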
# PfM18AAP inh: PfM18AAP enzyme inhibition; inhibition, % at 7.35 µM; actives 1.2% (n = 290,000); recombinant PfM18AAP, H-Glu-NHMec fluorogenic cleavage;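 active means inhibition above the campaign mean inhibition over all tested compounds plus 3 SD, cut at about 28% in these data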;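 further: 0% = plate median of test compound wells and 100% = 2 mM ZnCl2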
# SMARCA2 activ: SMARCA2 function activation, primary screen | MG213 cells, MMTV-luciferase reporter, dexamethasone, overnight | activation, % at 9.1 µM | actives 1% (n = 370,000); in the data active means activation above about 7.8%;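 further: 0% = vehicle wells and 100% = reference activator wells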
# JMJD2C inh: human JMJD2C demethylase inhibition; GST-JMJD2C(1-420) H3K9me3 demethylation, DELFIA europium; inhibition, % at 2.35 µM; AID 2099; actives 0.069% (n = 330,000); Q9H3R0;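 active means more than half of a compound's replicate wells show inhibition beyond 50%, single wells judged on their own value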;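 further: signal counts dimethyl H3K9 product captured on neutravidin plate; 0% = median of DMSO wells and 100% = 0.3 times that DMSO median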
# Target sequence (Q9H3R0 1-420 limits assumed): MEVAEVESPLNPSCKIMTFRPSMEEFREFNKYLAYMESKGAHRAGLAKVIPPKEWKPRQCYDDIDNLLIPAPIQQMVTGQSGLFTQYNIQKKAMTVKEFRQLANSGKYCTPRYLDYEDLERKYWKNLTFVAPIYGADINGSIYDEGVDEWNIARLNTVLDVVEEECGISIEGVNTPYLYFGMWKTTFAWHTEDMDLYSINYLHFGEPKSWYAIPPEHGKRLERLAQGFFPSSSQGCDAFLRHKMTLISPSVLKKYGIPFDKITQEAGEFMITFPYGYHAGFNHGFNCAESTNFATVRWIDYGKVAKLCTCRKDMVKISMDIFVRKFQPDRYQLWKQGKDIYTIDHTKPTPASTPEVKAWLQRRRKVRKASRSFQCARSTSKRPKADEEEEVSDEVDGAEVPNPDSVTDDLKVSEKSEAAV
# SMARCA2 act conf: confirmation of SMARCA2 (BRM) function activators. shares compounds with SMARCA2 activ. actives 30% (n = 3,500). activation, % at 9.1 µM. MG213 cells, MMTV-luciferase with dexamethasone, luminescence, overnight; MG213 cells expressing E1A, Rb sequestered; DMSO wells 0%, reference activator 100%;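 active means activation above its plate's cutoff, the mean activation of tested wells plus 3 SD, cut at about 7.9% in these data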
# VP16 Luc act: GAL4-VP16 reporter activation counter-screen; shares compounds with SMARCA2 activ; HEK293 GAL4-VP16 pG5luc reporter, luciferase luminescence; scaled: DMSO wells 0%, SAHA wells 100%; activation, % at 9.1 µM; actives 41% (n = 3,500);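 active means activation above the solvent-only control well mean plus 3 SD, averaged across control plates, cut at about 5.2% in these data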
# Active calls of the source: *; ? = inconclusive; . = not tested or not shown.
SMILES,beta cell repl,ALR H2O2 inh,Granule exo inh,PfM18AAP inh,SMARCA2 activ,JMJD2C inh,SMARCA2 act conf,VP16 Luc act
CC(=O)c1ccc(/C=C/c2nc3ccccc3n2C)o1,-2,5,-11,-5,8.8*,-50,23*,12*
C#CCNC(=O)C[C@@H]1C(=O)N(CC=C)C2=CCCCC[C@]21C(=O)OC,.,.,.,.,-2,.,.,.
CCCCc1ccc(NC(=O)COCC)cc1,-2,-7,4,-11,8.1*,-15,3,5
COc1ccc(/C=C/C(=O)c2ccc3c(c2)OCO3)c(OC)c1,-5,-7,0,5,11*,-3,8.8*,8.0*
O=C(/C=C/c1ccc2c(c1)OCCO2)c1ccccc1,-4,.,-3,13,17*,3,10*,9.1*
C/C(N)=C(/C#N)C(=O)CSc1cc(C)c2cc(C)cc(C)c2n1,-5,96*,-22,2,8.5*,5,-2,-1
COc1ccc(-n2c(COc3ccc(Cl)cc3)nnc2SCc2nc3ccccc3[nH]2)cc1,.,.,.,.,-3,.,.,.
COc1ccc(-c2cn(CCC(=O)O)c(-c3ccncc3)n2)cc1,-1,69,-9,.,0,4,.,.
COCC(=O)N[C@H]1CC[C@@H](CC(=O)NCc2ccccc2OC)O[C@@H]1CO,.,.,-8,.,-6,.,.,.
Cc1ccc(C(=O)N/C(=C/c2ccc(-c3ccc([N+](=O)[O-])cc3)o2)C(=O)NCCCN(C)C)cc1,-4,-7,1,.,9.5*,-13,12*,0
Fc1cccc(C2NN=C(c3ccccc3)S2)c1 (stereo unspecified),-4,-9,-2,-2,12*,-2,14*,13*
CCOC(=O)CSC1=NC(=O)/C(=C\c2ccc(Cl)cc2)S1,-6,99*,10,7,9.3*,12,5,4
C[C@H]1Cn2nnc(-c3ccccc3)c2Cn2c3ccccc3c(=O)n21,.,.,.,.,7,.,.,.
O=C(NCc1cccc(Cl)c1)c1ccncc1,0,-8,-1,-17,0,-3,.,.
O=c1cc(-c2ccccc2)oc2cc(O)cc(O)c12,1,-1,2,.,8.5*,20,3,7.5*
OCc1ccccc1O[C@@H]1O[C@H](CO)[C@@H](O)[C@H](O)[C@H]1O,-1,5,5,2,3,-15,.,.
Cc1cc2ccccn2c1C(=O)c1ccc(Cl)cc1,-5,-2,-3,-1,3,-22,.,.
Cc1cc2ccccn2c1C(=O)Nc1cccc(Cl)c1,-2,13,-11,1,8.1*,-6,5,3
CN(C)CCNC(=O)c1cccc(-c2cc(NC=O)c3ncc(-c4cccc(C(F)(F)F)c4)n3c2)c1,.,.,15,.,34*,.,29*,2
CCCCNc1ncnc2c1cnn2-c1ccc(Cl)cc1,-3,-1,5,0,10*,0,5,9.8*
COc1cc(Cl)c(CNC[C@H]2O[C@@H](n3ccc(=O)[nH]c3=O)[C@H](O)[C@@H]2O)c(Cl)c1O,.,.,0,.,10*,.,0,1
COc1cc(-c2cnc3c(NC=O)cc(-c4ccc(N5CCN(C)CC5)cc4)cn23)cc(OC)c1OC,.,.,7,.,8.5*,.,9.3*,14*
CCC12CC1(C(=O)OC)C(=O)N1CCc3c([nH]c4ccccc34)C12 (stereo unspecified),.,.,-10,.,.,.,.,.
CCOc1ccccc1-c1nc(-c2ccc(C)nc2OC)no1,2,-8,-2,6,8.8*,?,15*,8.0*
Cc1cc(N2CCN(C(=O)Oc3ccc(C(F)(F)F)cc3)CC2)c2ccccc2n1,.,.,.,.,-5,.,.,.
SMILES,beta cell repl,ALR H2O2 inh,Granule exo inh,PfM18AAP inh,SMARCA2 activ,JMJD2C inh,SMARCA2 act conf,VP16 Luc act
CC(C)C[C@H]1CN([C@@H](Cc2ccc(O)cc2)CN2CCCC2CN2C(=S)NC[C@@H]2Cc2ccccc2)C(=S)N1CC1CCCCC1 (stereo partly specified),.,.,2,.,8.0*,.,-3,-1
COc1ccc(CNS(=O)(=O)CCNCCc2ccccc2)cc1,.,.,-2,.,4,.,.,.
CN(C)c1ccc(NC(=O)c2ccc([N+](=O)[O-])cc2Cl)cc1,-3,6,-2,3,9.7*,-1,7.9*,12*
CCc1ccc(NCc2nc3ccccc3c(=O)[nH]2)cc1,-2,.,-3,-8,8.3*,0,11*,14*
Cc1cc(O)ccc1Nc1cc(-c2cccc(N(C)C)c2)ncn1,.,.,-6,.,11*,.,11*,11*
O=c1oc(-c2ccc(Br)o2)nc2ccccc12,-4,-10,2,-4,14*,-5,7,3
CC(=O)Nc1ccc2nc(NC(=O)c3cccs3)sc2c1,-4,-5,0,9,9.1*,-2,8.7*,9.8*
Cc1cccc(CCNC(=O)c2ccc3c(c2)ncn3C2CCCCC2)c1,.,.,.,.,0,.,.,.
CCN(CC)c1ccc(NC(=O)c2ccc3c(c2)OCO3)cc1,-3,99*,-2,1,10*,-4,4,11*
CCC(C)CNC(=O)c1cn(C(C)c2ccccc2)nn1 (stereo unspecified),.,.,.,.,-2,.,.,.
C=CCS/C(N)=N\N=C\c1c(O)ccc2ccccc12,-6,0,-2,9,12*,-5,12*,8.7*
COc1ccc2c(c1OC)C(=O)OC2Nc1nc(-c2cc3cc(Br)ccc3oc2=O)cs1 (stereo unspecified),1,6,-6,6,9.2*,33,12*,7.9*
CN(C)C(=O)CSc1cccc2cccnc12,-5,-8,2,5,12*,-1,-12,2
CCC(C)c1ccc(NC(=O)c2cccnc2)cc1 (stereo unspecified),-3,-2,1,8,9.8*,-12,8.2*,12*
COc1ccc(-c2cn3cccc(C)c3n2)cc1Br,0,7,2,-7,10*,-12,7,14*
CC(C)CC(=O)Nc1nnc(SCC(=O)Nc2ccc3c(c2)OCO3)s1,0,1,0,-4,2,-11,.,.
Cc1ccc(Cn2nnc3c2-c2cc(F)ccc2S(=O)(=O)N(C(C)(C)C)C3)cc1,.,.,.,.,-5,.,.,.
C=Cc1ccc(C(=O)N(Cc2ccc(F)cc2)C(C(=O)N(C)C2CCCC2)c2ccc(OC)c(OC)c2)cc1 (stereo unspecified),.,.,.,.,-3,.,.,.
COC(=O)N1Cc2ccnnc2CC1c1ccccc1-c1ccccc1 (stereo unspecified),.,.,.,.,0,.,.,.
Cc1[nH]nc2c1C(c1ccc(F)cc1)N(c1ccccc1)C2=O (stereo unspecified),.,.,.,.,-1,.,.,.

# Screening data as filed in PubChem.
